Assay outcomes as filed in PubChem BioAssay.
DT40 TDP1 CPT – growth inhibition of DT40 Tdp1-/-;hTDP1 cells with camptothecin (screen for TDP1 inhibitors); chicken DT40 Tdp1-/-;hTDP1 cells + 20 nM CPT, ATP luminescence, 48 h; Potency, µM (series often up to 46.2 µM), for inactives: at the highest dose activity change, negative = growth inhibition, most hits filed as inhibitors; 420,000 tested, 12% active; AID 686979; also: % is scaled to controls: 0 for no effect and ±100 for the full control effect; nearly all actives have a fitted effect of over 55% in size
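Chicken DT40 Tdp1-/- cells stably complemented with human TDP1 were seeded at 400 cells/well in medium containing 20 nM camptothecin, exposed to pin-transferred compounds, and grown at 37 °C for at least 48 hr. Viability was read as ATP luminescence.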
ATXN2 expr inh – reduces ATXN2 reporter expression in HEK-293 cells; AID 1745845; HEK-293 ATXN2-luciferase reporter, luminescence, 24 h; Potency, µM (doses to about 57 µM), inactives show at the highest dose activity change, negative = inhibition, hits mostly inhibitors; 360,000 tested, 0.72% active; also: % is scaled to controls: 0 for no effect and ±100 for the full control effect; nearly all actives have a fitted effect of over 55% in size
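qHTS (up to 57 uM final) was run with 24 h compound exposure of reporter cells at 37 °C. Each well was multiplexed: SteadyGlo luminescence measured ATXN2-luciferase expression after a fluorogenic Gly-Phe-AFC viability readout (25 uM final).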
DT40 TDP1 no CPT – qHTS for Inhibitors of human tyrosyl-DNA phosphodiesterase 1 (TDP1): qHTS in cells in absence of CPT | DT40 Tdp1-/- hTDP1 cells, no CPT, ATP luminescence, 48 h | Potency, µM (titrated, usually from 46.2 µM), inactives show at the top dose activity change, negative = growth inhibition, most hits filed as inhibitors | 420,000 tested, 15% active | AID 686978, 2013; also: % is scaled to controls: 0 for no effect and ±100 for the full control effect; nearly all actives have a fitted effect of over 55% in size
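Compound effects on proliferation are scored in DT40 Tdp1-/-;hTDP1 cells in the absence of CPT. ATP levels (CellTiter-Glo luminescence) are recorded after a ≥48 hr, 37 °C incubation.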
HepG2 tox – HepG2 cytotoxicity, counter-screen for TGF-b inhibitors. 410,000 tested, 0.76% active. Potency, µM (titrated, usually from 46.1 µM), without a hit: at the top dose activity change, negative = cytotoxicity, hits mostly cytotoxic. HepG2 CAGA-GFP viability, ATP luminescence, 18 h
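HepG2 CAGA-GFP cells (1000/well, DMEM with 1% FBS) received compound, then TGF-beta at 500 pg/mL final, and were incubated 18 hours at 37 degrees C. Viability was read by CellTiter-Glo luminescence. Media-only wells were set as complete cell-killing and DMSO as no toxicity.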
S2 tox – cell viability loss in ATXN counter-screen; Potency, µM (top dose mostly 56.7 µM), actives largely listed as cytotoxic; AID 651635; 400,000 tested, 0.49% active; S2 cells (HEK-293 line with an ATXN2-luciferase reporter) viability, CellTiter-Fluor protease fluorescence, 24 h; also: nearly all actives have a fitted effect of over 40% in size
TGFb inhibitor – inhibitors of TGF-b signaling; HepG2 CAGA-GFP TGF-b/SMAD3 reporter, GFP fluorescence, 18 h; TGF-beta stimulated, 500 pg/mL final; Potency, µM (series often up to 46.1 µM), for inactives: at the highest dose activity, negative = inhibition, actives largely listed as inhibitors; 410,000 tested, 1.2% active; AID 588855; also: % is scaled to controls: 0 for no effect and ±100 for the full control effect; nearly all actives have a fitted effect of over 65% in size
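Inhibition was scored as loss of TGF-beta-induced (500 pg/mL final, 18 hours, 37 degrees C) GFP in HEPG2 cells carrying a CAGA-GFP reporter, in DMEM with 1% FBS. Well GFP was summed per cell; Activity was normalised to unstimulated and stimulated DMSO wells, then concentration-response fitting.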
* = called active by the depositor; [ ] = another dose, or the depositor's remark. Shown are actives, neighbours in structure and some others; about 17% of the full set was active somewhere. Calls follow the shape of the dose curve; as a rule, active = well fitted curve in the direction sought with a large enough effect; inconclusive = small, poorly fitted or top-dose-only effect, or another doubt; inactive = no such curve, though single readings can be large; an effect the other way counts as inactive or inconclusive. Potency is read from the fitted curve at half-maximal effect.

How did CC(=O)C[C@H]1SC[C@@H](C(C)C)N1S(=O)(=O)c1ccc(C)cc1 do in these assays?
DT40 TDP1 CPT: 9.2µM*; DT40 TDP1 no CPT: 13µM*

What do the screens show for `CCOC(=O)c1cc2c(c(-c3ccccc3)n1)[C@H](CCO)N(S(=O)(=O)C(C)(C)C)C2`?
DT40 TDP1 CPT: -1%; ATXN2 expr inh: 7%; DT40 TDP1 no CPT: -10%; HepG2 tox: 8%; S2 tox: inactive; TGFb inhibitor: 0%

What do the screens show for `COC(=O)c1ccccc1COc1cccn2c(N(C)C(=O)CCC3CCCC3)c(C)nc12`?
DT40 TDP1 CPT: inconclusive; ATXN2 expr inh: inconclusive; DT40 TDP1 no CPT: inconclusive; HepG2 tox: -38%; S2 tox: inconclusive; TGFb inhibitor: -14%

How did Cc1cc(C)c2nc(N3CCCC(C(=O)NCCCN4CCOCC4)C3)sc2c1 (centres undefined) do in these assays?
DT40 TDP1 CPT: inconclusive; ATXN2 expr inh: 20%; DT40 TDP1 no CPT: inconclusive; HepG2 tox: -42%; S2 tox: inactive; TGFb inhibitor: -19%

What do the screens show for `O=C(CSc1nnc(COc2ccc(F)cc2)o1)N1c2ccccc2CCc2ccccc21`?
DT40 TDP1 CPT: inconclusive; ATXN2 expr inh: -15%; DT40 TDP1 no CPT: 16µM*; HepG2 tox: 8%; S2 tox: inactive; TGFb inhibitor: inconclusive

What do the screens show for `CCOC(=O)c1c(CN2CCNCC2)nc2ccc(Cl)cc2c1-c1ccccc1`?
DT40 TDP1 CPT: 4.6µM*; ATXN2 expr inh: inconclusive; DT40 TDP1 no CPT: 4.6µM*; HepG2 tox: -116%; S2 tox: inconclusive; TGFb inhibitor: 16µM*

Results for CCOC(=O)c1c(C)nc2c(c1-c1ccc(OC)cc1)C(=O)CC(C)(C)C2 ?
DT40 TDP1 CPT: inconclusive; ATXN2 expr inh: -7%; DT40 TDP1 no CPT: inconclusive; HepG2 tox: -4%; S2 tox: inactive; TGFb inhibitor: -2%

How did Cn1c(=N)n(CC(=O)C(C)(C)C)c2ccccc21 do in these assays?
DT40 TDP1 CPT: inconclusive; ATXN2 expr inh: 20%; DT40 TDP1 no CPT: -49%; HepG2 tox: -6%; S2 tox: inactive; TGFb inhibitor: inconclusive

Results for COc1cc(C2Nc3cc(C)c(C)cc3NC3=C2C(=O)CC(C)(C)C3)ccc1OC(C)=O (centres undefined) ?
DT40 TDP1 CPT: -20%; ATXN2 expr inh: 5%; DT40 TDP1 no CPT: 23%; HepG2 tox: -4%; S2 tox: inactive; TGFb inhibitor: -5%

What do the screens show for `Cc1nn(C(C)C(=O)c2cccc(Cl)c2)c(C)c1[N+](=O)[O-]` (centres undefined)?
DT40 TDP1 CPT: 13%; ATXN2 expr inh: -20%[11.3 µM]; DT40 TDP1 no CPT: -2%; HepG2 tox: 3%; S2 tox: inactive; TGFb inhibitor: -5%

How did CC1(Cc2cc(Cl)ccc2C(F)(F)F)C(=O)Nc2c(Cl)cccc21 (centres undefined) do in these assays?
DT40 TDP1 CPT: inconclusive; ATXN2 expr inh: -21%; DT40 TDP1 no CPT: 13µM*; HepG2 tox: -5%; S2 tox: inactive; TGFb inhibitor: -8%

How did CC(=O)Oc1ccccc1C(=O)Nc1ccccc1C(=O)N1CCCC1 do in these assays?
DT40 TDP1 CPT: 1%; ATXN2 expr inh: -7%; DT40 TDP1 no CPT: 5%; HepG2 tox: 1%; S2 tox: inactive; TGFb inhibitor: -11%

Results for O=C(NCc1cccnc1)c1cc(C2CCCCN2C(=O)OCCF)on1 (centres undefined) ?
DT40 TDP1 CPT: 6%; ATXN2 expr inh: 5%; DT40 TDP1 no CPT: -10%; HepG2 tox: 1%; S2 tox: inactive; TGFb inhibitor: -6%

Results for OCc1ccccc1SSc1ccccc1CO ?
DT40 TDP1 CPT: 2.3µM*; ATXN2 expr inh: inconclusive; DT40 TDP1 no CPT: 3.3µM*; HepG2 tox: -60%; S2 tox: inconclusive; TGFb inhibitor: inconclusive

Results for O=C(C1CCCN(S(=O)(=O)c2ccc(Br)cc2)C1)N1CCN(Cc2ccccc2)CC1 (centres undefined) ?
DT40 TDP1 CPT: 16µM*; ATXN2 expr inh: -25%; DT40 TDP1 no CPT: inconclusive; HepG2 tox: -13%; S2 tox: inactive; TGFb inhibitor: inconclusive

What do the screens show for `CC(C)CNC(=O)c1ccc(C2SCC(=O)N2Cc2ccccc2)cc1` (centres undefined)?
DT40 TDP1 CPT: inconclusive; ATXN2 expr inh: -24%; DT40 TDP1 no CPT: 16µM*; HepG2 tox: 0%; S2 tox: inconclusive; TGFb inhibitor: 7%

What do the screens show for `CCOc1ccccc1OCCCn1c(-c2ccc(Cl)cc2)nc2ccccc2c1=O`?
DT40 TDP1 CPT: -13%; ATXN2 expr inh: -9%; DT40 TDP1 no CPT: 5%; HepG2 tox: -12%; S2 tox: inactive; TGFb inhibitor: 0%

Results for Cc1ccccc1NC1=C(Cl)C(=O)OC1OC(=O)c1ccco1 (centres undefined) ?
DT40 TDP1 CPT: 26µM*; ATXN2 expr inh: inconclusive; DT40 TDP1 no CPT: 23µM*; HepG2 tox: -38%; S2 tox: inconclusive; TGFb inhibitor: -23%

Results for Cc1cnc2ccc(I)cc2c1/C=C/c1ccc(N(C)C)cc1 ?
DT40 TDP1 CPT: inconclusive; DT40 TDP1 no CPT: 4.5µM*; HepG2 tox: -26%; TGFb inhibitor: -2%

How did CCOC(=O)c1sc2nc(C)nc(NCc3ccccc3)c2c1C do in these assays?
DT40 TDP1 CPT: 10µM*; DT40 TDP1 no CPT: 21µM*; HepG2 tox: -17%; S2 tox: inactive; TGFb inhibitor: 0%

How did CCc1c(C)[nH]c2ccccc2c1=O do in these assays?
DT40 TDP1 CPT: inconclusive; ATXN2 expr inh: 12%; DT40 TDP1 no CPT: 21µM*; HepG2 tox: 4%; S2 tox: inactive; TGFb inhibitor: -9%

What do the screens show for `O=C1NC(CCc2ccccc2)C(=O)N1Cc1ccccc1Cl` (centres undefined)?
DT40 TDP1 CPT: inconclusive; ATXN2 expr inh: -8%; DT40 TDP1 no CPT: inconclusive; HepG2 tox: 14%; S2 tox: inactive; TGFb inhibitor: -4%
